# Laboratory results reported in PubChem BioAssay (NCATS).
# Records with an inconclusive call do not appear. A number with no mark means an inactive call. The source made the active and inactive calls. Calls follow the shape of the dose curve; as a rule, active = well fitted inhibition curve with a large enough effect; inconclusive = small, poorly fitted or top-dose-only effect; inactive = flat fitted curve, though single readings scatter.
# Assay: Primary qHTS for inhibitors of nuclear receptor binding SET domain protein 2 (NSD2) in an isogenic RCH-ACV NSD2 p.E1099K mutant (9B) (AID 1645876); also: nearly all actives have a fitted effect of over 70% in size
# Settings: RCH-ACV (leukaemia line) NSD2 E1099K (9B) viability, CellTiter-Glo, 72 h; series mostly up to 44.9 µM; activity change, negative = viability loss: at the top concentration
# % is scaled to controls: 0 for no effect and ±100 for the full control effect.
SMILES,outcome,"activity change, negative = viability loss"
C=C1CCC2(OC1)OC1CC3C4CC=C5CC(O)CC(O[C@@H]6OC[C@@H](O)[C@H](O)[C@H]6O)C5(C)C4CCC3(C)C1(O)C2C (some centres not stated),inactive [at 17.3 µM],
CC1=CC(=O)CC(C)(CO[C@@H]2O[C@H](CO)[C@@H](O)[C@H](O)[C@H]2O)C1(O)/C=C/C(C)=C/C(=O)O (some centres not stated),,-6.06% [at 17.3 µM]
COc1cc([C@H]2OC[C@@H]3[C@@H](c4ccc(O[C@@H]5O[C@H](CO)[C@@H](O)[C@H](O)[C@H]5O)c(OC)c4)OC[C@]23O)ccc1O,,-9.84% [at 17.3 µM]
C=CC(C)(O)CC/C=C(\C)C(=O)OCC1OC(OC2CCC3(C)C(CCC4(C)C3CC=C3C5CC(C)(C)C(O)CC5(C(=O)O)CCC34C)C2(C)C)C(O)C(OC2OC(CO)C(O)C(OC3OC(CO)C(O)C(OC4OC(COC5OC(CO)C(O)C(O)C5O)C(O)C(O)C4O)C3O)C2O)C1O (configuration not stated),inactive [at 9.23 µM],
CC1CCC2(O1)C(C)(C)CC(O[C@@H]1O[C@H](CO[C@@H]3OC[C@](O)(CO)[C@H]3O)[C@@H](O)[C@H](O)[C@H]1O)CC2(C)O (some centres not stated),inactive [at 17.3 µM],
CC1(C)CCCC2(C)C(CO)C3CCC2C31 (configuration not stated),,-0.746%
CC1NC(=O)C(Cc2c[nH]c3ccccc23)NC1=O (configuration not stated),,-4.42%
